In PubChem BioAssay:
For part of these data: Entries with a potency or affinity are not part of this list. Active and inactive are the calls of the source.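 The calls were made as follows, unless noted: active = signal rise over 3 SD above mean of control wells given weak agonist, in both repeats and first screen; inactive = the rest.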

Legend:
[1] = tested on: TRPC4 beta (transient receptor potential cation channel C4), mouse; experiment: TRPC4 cation channel opening, retest – cell-based, Fluo4 calcium, HEK293 TRPC4beta/mu-opioid, duplicates, 10 µM, confirmation (AID 2426;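 active = fluorescence ratio normalized to control raised more than 50% in primary screen plus both repeat runs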;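 as to activation: percent rise of integrated ratio over buffer wells lacking compound which define 0%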); conditions: Fluo4 calcium fluorescence, at 10 µM; active compounds read high
[2] = tested on: transient receptor potential cation channel C4 beta (TRPC4), mouse; experiment: TRPC4 cation channel opening, second retest – cell-based, second round, Fluo4, HEK293 TRPC4beta/mu-opioid, 1 µM, confirmation (AID 2461;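 active = primary screen active and over 50% activation in each of two duplicate runs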); conditions: Fluo4 calcium fluorescence, at 1 µM; active compounds read high
[3] = tested on: TRPC4 (transient receptor potential cation channel C4 beta), mouse; experiment: potentiation of DAMGO EC20 TRPC4 response – cell-based, second round, Fluo-4, HEK293 TRPC4beta/mu-opioid, 1 µM, confirmation (AID 2554;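 active = primary screen hit whose fluorescence ratio, in both repeats, exceeds the weak agonist control mean by 3 SD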); conditions: DAMGO EC20, Fluo-4 calcium flux, at 1 µM; active compounds read high
[4] = tested on: TRPC4 beta (transient receptor potential cation channel C4), mouse; experiment: potentiation of DAMGO EC20 TRPC4 response – cell-based, Fluo-4, HEK293 TRPC4beta/mu-opioid, confirmation (AID 2555;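 active = primary screen hit whose calcium fluorescence ratio, in both repeats, exceeds the weak agonist control mean by 3 SD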); conditions: DAMGO EC20, Fluo-4 calcium flux, at 10 µM; active compounds read high
[5] = target: Short transient receptor potential channel 4 (Mus musculus) (UniProt Q9QUQ5); experiment: blockers of DAMGO-evoked TRPC4 calcium flux – cell-based, Fluo4, HEK293 TRPC4beta/mu-opioid, confirmation (AID 2636;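 active = calcium signal cut by more than 3 SD below the full-agonist control yet still positive, in both repeats and the earlier primary screen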); conditions: at 10 µM; active compounds read high
[6] = target: Short transient receptor potential channel 4 (Mus musculus) (UniProt Q9QUQ5); experiment: blockers of DAMGO-evoked TRPC4 calcium flux – cell-based, second round, Fluo4, HEK293 TRPC4beta/mu-opioid, 1 µM, confirmation (AID 2637;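 active = calcium signal ratio cut to more than 3 SD under the fully stimulated control mean yet still positive, in both repeats and the primary screen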); conditions: at 1 µM; active compounds read high
[7] = target: Short transient receptor potential channel 4 (Mus musculus) (UniProt Q9QUQ5); experiment: calcium entry via TRPC4 opening agents – cell-based, HEK293 TRPC4/mu-opioid, Fluo-4 calcium, dose response (AID 434937;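 active = primary screen activator hit with a dose response curve and TRPC4 channel activation at any tested dose; inactive = no activation, no dose response, or not a primary hit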)
[8] = target: Short transient receptor potential channel 4 (Mus musculus) (UniProt Q9QUQ5); experiment: potentiation of DAMGO-evoked TRPC4 calcium signal – cell-based, HEK293 TRPC4/mu-opioid, Fluo-4 calcium, EC20 DAMGO, dose response (AID 434941;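 active = earlier screen potentiator hit that boosts the TRPC4 ion channel at some dose, with a dose response; inactive = no potentiation, no dose response, or not a prior hit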;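 also: calcium entry triggered by an EC20 dose of DAMGO at the co-expressed mu-opioid receptor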)
[9] = target: Short transient receptor potential channel 4 (Mus musculus) (UniProt Q9QUQ5); experiment: block of DAMGO-driven TRPC4 calcium entry – cell-based, HEK293 TRPC4/mu-opioid, Fluo-4 calcium, dose response (AID 434942;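 active = primary screen inhibitor hit that blocks the TRPC4 channel at some tested dose, yielding a dose curve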)
[10] = target: Short transient receptor potential channel 6 (Mus musculus) (UniProt Q61143); experiment: TRPC6 blockade by TRPC4 inhibitor hits – cell-based, HEK293, membrane potential dye, duplicate, selectivity assay for TRPC4 inhibitor project, confirmation (AID 434948;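 active = active in primary screen and both duplicates, each dropping signal beyond three positive-control SD with fluorescence still positive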); conditions: HEK293 TRPC6, membrane potential dye fluorescence, at 10 µM, stimulated with maximal-effect acetylcholine; active compounds read high
[11] = target: Short transient receptor potential channel 6 (Mus musculus) (UniProt Q61143); experiment: TRPC6 opening by TRPC4 activator hits – cell-based, HEK293, membrane potential dye, duplicate, selectivity assay for TRPC4 activator project, confirmation (AID 434950;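 active = membrane potential signal rise above negative control mean plus 3 SD in both duplicates, also active in the earlier TRPC4 screen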); conditions: HEK293 TRPC6, membrane potential fluorescence, at 10 µM; activation: active compounds read high; outcome: activation
[12] = target: Short transient receptor potential channel 6 (Mus musculus) (UniProt Q61143); experiment: positive modulators of mouse TRPC6 channel – HEK293 cells, membrane potential dye, duplicate, selectivity assay for TRPC4 potentiator project, confirmation (AID 434952;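 active = compound raising the membrane signal above positive-control mean plus 3 SD in both repeats, and a primary screen hit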); conditions: HEK293 TRPC6, membrane potential dye fluorescence, at 10 µM, maximal acetylcholine added after compound; active compounds read high
[13] = target: Short transient receptor potential channel 4 (Mus musculus) (UniProt Q9QUQ5); experiment: calcium flux activators in TRPC4/5HT1a cells, counter-screen for TRPC4 activator project, cell-based, second counter screen, HEK293 TRPC4/5HT1a, Fluo-4 (AID 434977;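 active = calcium signal rise above buffer-control mean plus 5 SD in both duplicates, and also a hit in the primary screen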;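 as to activation: plate controls were assay buffer for no effect and maximal serotonin response for full effect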); conditions: Fluo-4 calcium flux, at 10 µM; active compounds read high
[14] = serotonin-gated TRPC4 signal block – cell-based, second counter screen, HEK293 TRPC4/5HT1a, Fluo-4, counter-screen for TRPC4 inhibitor project, confirmation (AID 434978;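 active = primary screen active whose calcium signal fell more than 3 SD beyond the full-serotonin control mean in both duplicate plates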;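 also: serotonin given first at submaximal then at maximal dose after compound preincubation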); conditions: Fluo-4 calcium flux, at 10 µM, serotonin added to trigger calcium flux; active compounds read high
[15] = tested on: TRPC4 (mouse), co-expressed with 5HT1a in HEK293; experiment: enhancement of serotonin-evoked TRPC4 response – cell-based, second counter screen, HEK293 TRPC4/5HT1a, Fluo-4, counter-screen for TRPC4 potentiator project, confirmation (AID 434979); conditions: Fluo-4 calcium flux, at 10 µM, serotonin added at its EC20 dose; active compounds read high
[16] = nonspecific calcium rise without TRPC4 – cell-based, HEK293 mu-opioid receptor line, counter-screen for TRPC4 activator project, confirmation (AID 449723;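 active = hit in primary screen, with calcium signal over 5 SD above buffer well mean in both duplicates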;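 also: counter screen cells carry the mu-opioid receptor alone and lack TRPC4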); conditions: HEK293 mu-opioid cells, Fluo-4 calcium fluorescence, at 10 µM; active compounds read high
[17] = nonspecific potentiation of DAMGO calcium response – cell-based, HEK293 mu-opioid receptor line, counter-screen for TRPC4 allosteric potentiator project, confirmation (AID 449724;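 active = calcium signal rise more than 3 SD above the low-dose agonist control mean, in both duplicate plates and the primary screen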); conditions: HEK293 mu-opioid receptor cells, Fluo-4 calcium flux, at 10 µM, compound added before EC20 DAMGO stimulus; active compounds read high

Sequence of Short transient receptor potential channel 6 (Mus musculus) (Q61143 whole entry, looked up): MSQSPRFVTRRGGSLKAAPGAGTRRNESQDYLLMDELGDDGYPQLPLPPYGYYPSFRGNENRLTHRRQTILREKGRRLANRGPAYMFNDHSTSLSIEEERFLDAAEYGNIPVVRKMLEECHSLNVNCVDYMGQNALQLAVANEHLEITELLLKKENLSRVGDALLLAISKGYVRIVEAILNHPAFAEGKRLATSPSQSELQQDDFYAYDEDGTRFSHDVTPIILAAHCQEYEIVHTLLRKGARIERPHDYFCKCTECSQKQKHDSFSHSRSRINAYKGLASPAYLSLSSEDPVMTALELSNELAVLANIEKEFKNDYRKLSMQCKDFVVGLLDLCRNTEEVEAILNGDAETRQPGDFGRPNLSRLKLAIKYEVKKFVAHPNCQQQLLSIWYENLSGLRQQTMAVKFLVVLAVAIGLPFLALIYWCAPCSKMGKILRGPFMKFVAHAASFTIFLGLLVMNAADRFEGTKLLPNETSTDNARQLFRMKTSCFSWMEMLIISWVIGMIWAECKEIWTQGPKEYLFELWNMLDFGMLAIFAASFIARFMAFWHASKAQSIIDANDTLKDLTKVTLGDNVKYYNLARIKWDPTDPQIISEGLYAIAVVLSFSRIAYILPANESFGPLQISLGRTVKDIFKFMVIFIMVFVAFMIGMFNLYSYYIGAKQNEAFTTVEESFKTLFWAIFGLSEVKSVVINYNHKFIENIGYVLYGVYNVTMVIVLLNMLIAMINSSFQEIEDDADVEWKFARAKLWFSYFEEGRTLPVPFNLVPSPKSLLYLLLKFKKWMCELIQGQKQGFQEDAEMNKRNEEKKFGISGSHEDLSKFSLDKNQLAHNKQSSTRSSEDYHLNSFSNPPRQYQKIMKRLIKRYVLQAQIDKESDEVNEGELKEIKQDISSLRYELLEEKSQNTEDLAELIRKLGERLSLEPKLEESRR
Sequence of Short transient receptor potential channel 4 (Mus musculus) (Q9QUQ5 whole entry, looked up): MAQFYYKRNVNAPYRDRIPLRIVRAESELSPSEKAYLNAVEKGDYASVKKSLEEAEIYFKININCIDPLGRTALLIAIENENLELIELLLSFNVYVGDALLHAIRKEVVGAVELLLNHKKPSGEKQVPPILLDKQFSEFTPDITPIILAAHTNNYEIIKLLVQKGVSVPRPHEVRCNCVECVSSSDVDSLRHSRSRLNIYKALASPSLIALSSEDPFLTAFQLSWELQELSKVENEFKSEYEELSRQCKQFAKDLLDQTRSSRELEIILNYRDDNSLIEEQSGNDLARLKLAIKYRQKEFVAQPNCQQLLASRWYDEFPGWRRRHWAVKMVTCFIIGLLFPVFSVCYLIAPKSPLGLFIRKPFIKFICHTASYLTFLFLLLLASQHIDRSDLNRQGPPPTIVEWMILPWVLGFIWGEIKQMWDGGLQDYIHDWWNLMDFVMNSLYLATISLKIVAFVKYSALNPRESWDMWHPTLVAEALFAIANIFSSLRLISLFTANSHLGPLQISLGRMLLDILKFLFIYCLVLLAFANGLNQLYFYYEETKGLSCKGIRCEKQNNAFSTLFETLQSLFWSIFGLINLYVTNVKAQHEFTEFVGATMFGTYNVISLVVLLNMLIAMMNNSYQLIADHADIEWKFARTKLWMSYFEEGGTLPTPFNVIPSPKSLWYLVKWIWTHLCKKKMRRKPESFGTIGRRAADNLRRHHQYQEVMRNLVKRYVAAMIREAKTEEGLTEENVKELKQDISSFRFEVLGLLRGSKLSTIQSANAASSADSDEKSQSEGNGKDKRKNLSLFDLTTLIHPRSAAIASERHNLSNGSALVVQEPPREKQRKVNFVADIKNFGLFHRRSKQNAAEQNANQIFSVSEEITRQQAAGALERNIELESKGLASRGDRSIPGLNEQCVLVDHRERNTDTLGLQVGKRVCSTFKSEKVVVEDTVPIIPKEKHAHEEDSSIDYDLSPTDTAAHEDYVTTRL

Cc1[nH]n2c(=O)c3c(nc2c1-c1ccccc1)CCC3
inactive: outcome [1] | outcome [2] | outcome [3] | outcome [4] | outcome [6] | outcome [7] | outcome [8] | outcome [9] | outcome [10] | outcome [11] | outcome [12] | outcome [13] | outcome [14] | outcome [15] | outcome [16] | outcome [17]
active: inhibition [5] 76%

CCCN(CCC)CCCNC(=O)c1cc2c(=O)n(C)c3ccccc3c2n1C
active: potentiation [3] 23% | activation [13] 6.09% | potentiation [15] 23.1%
inactive: outcome [1] | outcome [2] | outcome [4] | outcome [5] | outcome [6] | outcome [7] | outcome [8] | outcome [9] | outcome [10] | outcome [11] | outcome [12] | outcome [14] | outcome [16] | outcome [17]

CCc1ccc(OCc2ccc(C(=O)NCc3ccccn3)o2)cc1
inactive: outcome [1] | outcome [2] | outcome [3] | outcome [5] | outcome [6] | outcome [7] | outcome [8] | outcome [9] | outcome [10] | outcome [11] | outcome [12] | outcome [13] | outcome [14] | outcome [15] | outcome [16] | outcome [17]
active: potentiation [4] 19%

CN(C)S(=O)(=O)c1cccc(COC(=O)c2ccc(Cl)cc2O)c1
active: potentiation [4] 21% | potentiation [15] 41.5%
inactive: outcome [1] | outcome [2] | outcome [3] | outcome [5] | outcome [6] | outcome [7] | outcome [8] | outcome [9] | outcome [10] | outcome [11] | outcome [12] | outcome [13] | outcome [14] | outcome [16] | outcome [17]

Cc1cc(C)nc(Nc2nc(=O)c3ccccc3s2)n1
active: potentiation [3] 10% | potentiation [4] 82% | potentiation [15] 81.3%
inactive: outcome [1] | outcome [2] | outcome [5] | outcome [6] | outcome [7] | outcome [8] | outcome [9] | outcome [10] | outcome [11] | outcome [12] | outcome [13] | outcome [14] | outcome [16] | outcome [17]

COc1ccccc1C(=O)NNC1=C(C(=O)C(F)(F)F)CCC1
active: activation [1] 58% | activation [13] 11%
inactive: outcome [2] | outcome [3] | outcome [4] | outcome [5] | outcome [6] | outcome [7] | outcome [8] | outcome [9] | outcome [10] | outcome [11] | outcome [12] | outcome [14] | outcome [15] | outcome [16] | outcome [17]

Cc1ccc(CSc2nnc(-c3cccc(S(=O)(=O)N4CCOCC4)c3)n2C2CCCC2)cc1
inactive: outcome [1] | outcome [2] | outcome [3] | outcome [4] | outcome [5] | outcome [6] | outcome [7] | outcome [8] | outcome [9] | outcome [10] | outcome [11] | outcome [12] | outcome [13] | outcome [14] | outcome [15] | outcome [16] | outcome [17]

CN(C)CCOC(=O)C1(c2ccccc2)CCOCC1
active: potentiation [4] 8% | potentiation [15] 23.2%
inactive: outcome [1] | outcome [2] | outcome [3] | outcome [5] | outcome [6] | outcome [7] | outcome [8] | outcome [9] | outcome [10] | outcome [11] | outcome [12] | outcome [13] | outcome [14] | outcome [16] | outcome [17]

Cc1cccc(OCCn2c(=O)sc3ccccc32)c1
inactive: outcome [1] | outcome [2] | outcome [3] | outcome [4] | outcome [5] | outcome [6] | outcome [7] | outcome [8] | outcome [9] | outcome [10] | outcome [11] | outcome [12] | outcome [13] | outcome [14] | outcome [15] | outcome [16] | outcome [17]

COc1ccc(N2CCN(C3CCCCC3NS(=O)(=O)c3ccc(Cl)cc3)CC2)cc1 (stereo not given)
inactive: outcome [1] | outcome [2] | outcome [3] | outcome [4] | outcome [5] | outcome [6] | outcome [7] | outcome [8] | outcome [9] | outcome [10] | outcome [11] | outcome [12] | outcome [13] | outcome [14] | outcome [16] | outcome [17]
active: potentiation [15] 10.1%

CC(C)CCc1noc(CN2CCN(c3ccc(Cl)cn3)CC2)n1
inactive: outcome [1] | outcome [2] | outcome [3] | outcome [4] | outcome [5] | outcome [6] | outcome [7] | outcome [8] | outcome [9] | outcome [10] | outcome [11] | outcome [12] | outcome [13] | outcome [14] | outcome [15] | outcome [16] | outcome [17]

O=C(Nc1cnn(C23CC4CC(CC(C4)C2)C3)c1)c1cnn2cccnc12
active: potentiation [3] 27% | potentiation [4] 61% | potentiation [15] 71.9%
inactive: outcome [1] | outcome [2] | outcome [5] | outcome [6] | outcome [7] | outcome [8] | outcome [9] | outcome [10] | outcome [11] | outcome [12] | outcome [13] | outcome [14] | outcome [16] | outcome [17]

CN1CCN(Cc2cccc(Oc3ccc(Cl)cc3)c2)CC1
inactive: outcome [1] | outcome [2] | outcome [4] | outcome [5] | outcome [6] | outcome [7] | outcome [8] | outcome [9] | outcome [10] | outcome [11] | outcome [12] | outcome [13] | outcome [14] | outcome [16] | outcome [17]
active: potentiation [3] 22% | potentiation [15] 15.1%

COc1ccc(-c2cc(C(F)(F)F)nc(N3CCN(C)CC3)n2)cc1
active: potentiation [15] 14.5%
inactive: outcome [1] | outcome [2] | outcome [3] | outcome [4] | outcome [5] | outcome [6] | outcome [7] | outcome [8] | outcome [9] | outcome [10] | outcome [11] | outcome [12] | outcome [13] | outcome [14] | outcome [16] | outcome [17]

CCCCNC(=O)/C(C#N)=C/c1ccc(F)cc1F
active: potentiation [4] 9%
inactive: outcome [1] | outcome [2] | outcome [3] | outcome [5] | outcome [6] | outcome [7] | outcome [8] | outcome [9] | outcome [10] | outcome [11] | outcome [12] | outcome [13] | outcome [14] | outcome [15] | outcome [16] | outcome [17]
